From PubChem
Only some compounds are listed: those with a hit (about 21% of all), similar ones and a draw of the others.
HCV inhibitor – blocks hepatitis C virus; Potency, µM (doses to about 41.8 µM), for the others: top-dose activity change, negative = inhibition, usual class: inhibitors; AID 651820; Huh7.5.1 HCVcc-Cre infection, luciferase reporter, 44 h; 340,000 tested, 3.4% active; note: potency is the fitted concentration of half-maximal effect; % is set by controls: 0 for no effect and ±100 for the full control effect
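Infectious HCV cell culture screen: compound-treated cells (1,000/well, pre-plated 4 h) are infected with HCVcc-Cre at roughly 0.5 moi and grown 44 h. Infection is quantified by luciferase signal after 15 min substrate incubation at room temperature.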
Pf growth 96h – P. falciparum growth inhibition at 96 hours; P. falciparum luciferase reporter growth, 96 h; Potency, µM (doses to about 28.7 µM), inactives show at the highest dose activity change, negative = inhibition, usual class: inhibitors; 320,000 tested, 6.9% active; AID 504834; note: potency is the fitted concentration of half-maximal effect; % is set by controls: 0 for no effect and ±100 for the full control effect
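Luminescence readout: decreased luciferase signal marks inhibited growth of reporter-expressing P. falciparum in infected red cells (2% hematocrit, 0.05% parasitemia final), exposed to compound two generations (96 h, 37 C, 5% CO2).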
Cycloheximide cs – counter-screen for Shiga toxin inhibitors: cycloheximide protein synthesis inhibition; max response, %; cell reporter, cycloheximide protein synthesis inhibition counterscreen; 300,000 tested, 12% active; in the data active = max response mostly above about 13%, no sharp cut-off; inactive = mostly below about 14%; note: read at 38.3 µM for the half of the compounds with a filed dose; 0% is about no effect
Pf growth 48h – P. falciparum growth inhibition at 48 hours (one generation) | 310,000 tested, 5.9% active | P. falciparum luciferase growth in erythrocytes, 48 h | Potency, µM (top dose mostly 28.7 µM), inactives show at the top dose activity change, negative = inhibition, hits mostly inhibitors; note: potency is the fitted concentration of half-maximal effect; % is set by controls: 0 for no effect and ±100 for the full control effect
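Luciferase-expressing P. falciparum in infected erythrocytes (2% hematocrit, 0.1% parasitemia final) in RPMI 1640/0.5% Albumax were exposed to compound for 48 hours at 37 C, 5% CO2; growth read as luminescence.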
Shiga inhibitor – inhibitors of Shiga toxin in Vero cells; 290,000 tested, 9.2% active; inhibition, % at 38.7 µM; Vero cells, Shiga toxin protein synthesis inhibition reporter; in the data active = inhibition mostly above about 28%, no sharp cut-off; inactive = mostly below about 43%; note: 0% is about no effect
AMA1-RON2 inh – disrupts binding of P. falciparum AMA1 to RON2; AlphaScreen AMA1-biotinylated RON2 peptide binding; Potency, µM (doses to about 58.2 µM), inactives show top-dose activity change, negative = inhibition, usual class: inhibitors; 360,000 tested, 0.2% active; AID 720542;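 note: potency is the fitted concentration of half-maximal effect; 0% = vehicle wells and -100% = peptide control; nearly all actives have a fitted effect of over 45% in size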
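AMA1 (3D7) with his tag at 25 nM final met compounds first, then biotinylated RON2 peptide at 25 nM; detection used donor plus acceptor beads, 10 µg/mL apiece, read by AlphaScreen after 30 min at room temperature.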
* = called active by the depositor; u = inconclusive; x = no result shown; [ ] = remark or other dose. Unless noted, calls come from the whole dose curve; as a rule, active = well fitted curve in the direction sought with a large enough effect; inconclusive = small, poorly fitted or top-dose-only effect, or another doubt; inactive = no such curve, though single readings can be large; an effect the other way counts as inactive or inconclusive.

SMILES | HCV inhibitor | Pf growth 96h | Cycloheximide cs | Pf growth 48h | Shiga inhibitor | AMA1-RON2 inh
Cc1ccc(Cn2c(N3CCCCCC3)nc3c2c(=O)[nH]c(=O)n3C)cc1 | -21% | x | 1 | 4.1µM* | -11 | 0%
N=c1oc2cc(O)ccc2cc1C(=O)Nc1nc2ccccc2s1 | 1% | u | 64* | 118% | 32 | 10%
Cc1ccc(S(=O)(=O)Nc2cccc(C(=O)NC3CCN(Cc4ccccc4)CC3)c2)cc1F | u | u | x | u | x | -28%
COc1ccccc1N(C(=O)c1snc(C(N)=O)c1N)C(C(=O)NCc1ccccc1)c1ccc(O)cc1 (stereo not drawn) | -23% | -20% | -3 | u | -5 | -7%
COc1ccccc1NC(=O)NNC(=O)CCc1ccccc1 | 3% | 23% | -3 | 14% | -7 | 56%
CCOc1ccccc1OCCC(=O)NNC(=O)Cn1nc(C)cc1C | 9% | 16% | x | -3% | x | 85%
Cc1ccccc1-n1nc(C)c2cc(C(=O)N3CCOCC3)sc21 | 6% | 3.3µM* | 19 | -17% | 20 | 6%
Cn1ncc2c(=O)[nH]cnc21 | 3% | 44% | -2 | 39% | 17 | 3%
CN(c1ccc(C(=O)NCCSC(C)(C)C)cc1)S(=O)(=O)c1ccccc1 | -27% | -2% | 11* | u | 28 | -21%
COc1ccc(-n2c(SCC(=O)Nc3ccc(Br)cc3)nc(O)cc2=O)cc1 | 15% | -23% | 1 | u | -2 | 0%
CC(=O)Nc1cccc(/C(C)=N/NC(=O)c2ccc(Cl)cc2Cl)c1 | -18% | 1% | 15 | 40% | 34 | 10%
COc1ccc(-c2nnc3ccc(SC(C(C)=O)C(C)=O)nn23)cc1OC | -5% | u | 5 | 9.3µM* | 3 | -2%
COc1cc(OC)c(NC(=O)c2ccc3c(SCC(=O)O)c4c(nc3c2)CCCC4)cc1Cl | -29% | 226% | -3 | 5.2µM* | -12 | -2%
c1ccc(Cn2nnc(CNc3ccccc3)c2-c2c(CNc3ccccc3)nnn2Cc2ccccc2)cc1 | -6% | 1.9µM* | -2 | 2.6µM* | -3 | -19%
NCCCCCCC(O)(P(=O)(O)O)P(=O)(O)O | x | x | -5 | x | 10 | x
C=CCN1C=C(C(C)=O)C(=O)CC1 | -4%[8.37 µM] | x | x | x | x | -19%
CC(C)(C)Cc1nnc(NC(=O)CCc2ccccc2)s1 | 2% | -24% | 13* | 49% | 8 | 0%
c1ccc(Cn2c(-c3cncs3)nc3ccccc32)cc1 | -15% | x | 60* | 16% | 47 | 11%
COc1ccc(OC)c(S(=O)(=O)NC(N)=NCCc2ccccc2OC)c1 | x | -19% | -2 | 4% | -2 | x
O=C(CCC(=O)c1cccs1)NCc1cccc(Cl)c1 | -2% | 21% | x | 9% | x | 5%
O=C(CCn1c(=O)oc2ccccc21)N1CCOCC1 | 3% | u | -5 | 4% | -4 | 7%
CC(=O)c1ccc(NC(=O)Nc2cccc3ccccc23)cc1 | -7% | -13% | 27* | 13% | 12 | -9%
O=C(CCCOc1ccc(Cl)cc1Cl)Nc1ccccn1 | u | -19% | 15 | 38% | 55* | 0%
CC(=O)CCc1ccc(OCC(=O)Nc2cccc(S(=O)(=O)N(C)c3ccccc3)c2)cc1 | -26% | u | x | u | x | 22%
CCCCNC(=O)C1(C)CCN1C(=O)c1cc(C)n(C(C)(C)C)n1 (stereo not drawn) | x | x | x | x | x | 10%
SMILES | HCV inhibitor | Pf growth 96h | Cycloheximide cs | Pf growth 48h | Shiga inhibitor | AMA1-RON2 inh
COc1ccc(C(=O)NC(=S)N(C)Cc2ccccc2)cc1Br | 14% | 29% | 13 | u | -5 | 25%
Cc1nn(-c2ccccc2)c(C)c1/C=N/Nc1nc2ccccc2[nH]1 | u | u | 82* | 0.59µM* | 149* | u
O=C(COC(=O)c1ccc(F)cc1Cl)NC1CC1 | x | x | x | x | x | 9%
CO[C@H](C(=O)N(C)C[C@@H]1OCc2ccccc2-c2c(n(C)c3ccccc23)C(=O)N([C@H](C)CO)C[C@@H]1C)c1ccccc1 | x | x | x | x | x | 8%
COc1ccc(C2=Nn3c(nnc3-c3cc(OC)ccc3OC)SC2)c(OC)c1 | x | x | -6 | x | -4 | x
O=C(Cc1ccccc1)NCC(=O)N1CCC1 | -1% | 20% | -13 | 21% | -5 | 2%
CCC(=O)N1N=C(c2ccc(Cl)cc2)CC1c1ccco1 (stereo not drawn) | -26% | -3% | 2 | 2% | 12 | -12%
O=C1c2cccc3c2[C@@H](CCC3)CN1[C@@H]1CN2CCC1CC2 | x | -104% | x | 12µM* | x | x
Cc1nc2sccn2c(=O)c1CCN1CCC(=C(c2ccccc2)c2ccc(F)cc2)CC1 | 1%[8.37 µM] | 15µM* | -5 | 15µM* | -16 | x
COc1ccc(C(=O)NC2CCCc3ccccc32)cc1OC1CCN(C(C)=O)CC1 (stereo not drawn) | 0% | u | 9 | -44% | -10 | 1%
C[C@H](CO)N1C[C@H](C)[C@@H](CN(C)S(=O)(=O)c2ccc(F)cc2)OCc2cn(nn2)CCCC1=O | x | x | x | x | x | 0%
O=C(O)C1CC(=O)N(CCOc2ccccc2)C1 (stereo not drawn) | 10% | u | -3 | -9% | -6 | -21%
O=C(NCC(=O)N(c1ccc(F)cc1)C(C(=O)NC1CCCCC1)c1ccncc1)c1ccco1 (stereo not drawn) | 14% | 7% | -6 | u | 3 | 0%
COCC(C)n1c(C)cc(C(=O)COC(=O)c2n[nH]c3ccccc23)c1C (stereo not drawn) | -22% | x | 56* | 27% | 129* | -17%
O=C1C=C(Nc2ccc(Cl)cc2)CC(c2ccco2)C1 (stereo not drawn) | u | u | 2 | 9.3µM* | 6 | 5%
Cc1ccc(CNc2ccc3c(c2)ncn3C)cc1 | 16% | -7% | 46* | 78% | 81* | -7%
CCOc1ccccc1CN1CCC(Oc2ccc(C(=O)NCc3ccccn3)cc2)CC1 | -26% | u | -2 | 10µM* | 0 | 52%
COc1ccc(N2Cc3cccc(C(=O)NC(C)CCc4ccco4)c3C2=O)cc1 (stereo not drawn) | -22% | 12µM* | 0 | x | 15 | -10%
